The source made the active and inactive calls. How the source made its calls: active means hit-call score of the fitted dose curve at least 0.9, where 1 is the maximum; inactive means score below 0.9.
test: APR_HepG2_P-H2AX_72hr: Apredica 72-hour HepG2 Assay for H2AX Phosphorylation (AID 2282916); conditions: imaging, actives raise or lower the signal
Method: APR_HepG2_72hr is a cell-based, multiplexed-readout assay that uses HepG2, a human liver cell line, with measurements taken at 72 hours after chemical dosing in a 384-well plate.APR_HepG2_P-H2AX_72hr is one of 10 assay component(s) measured or calculated from the APR_HepG2_72hr assay. It is designed to make measurements of dna content, a form of viability reporter, as detected with fluorescence intensity signals by HCS Fluorescent Imaging technology.Data from the assay component APR_HepG2_P-H2AX_72hr was analyzed into 1 assay endpoint. This assay endpoint, APR_HepG2_P-H2AX_72hr, was analyzed with bidirectional fitting relative to DMSO as the negative control and baseline of activity. Using a type of viability reporter, measures of protein for gain or loss-of-signal activity can be used to understand the signaling at the pathway-level as they relate to the gene . Furthermore, this assay endpoint can be referred to as a primary readout, because this assay has produced multiple assay endpoints where this one serves a signaling function. To generalize the intended target to other relatable targets, this assay endpoint is annotated to the dna binding intended target family, where the subfamily is cellular response to DNA damage stimulus.
Cells were treated with dimethyl sulfoxide (DMSO) as a solvent control at a final concentration of 0.5% v/v or with compounds in DMSO with a resulting final DMSO concentration of 0.5% v/v. Compound treatment was done at concentrations of 0.39, 0.78, 1.56, 3.12, 6.24, 12.5, 25, 50, 100, and 200 uM in duplicate on each plate. Cells were treated with compounds for 1, 24, or 72 hr. Carbonyl […] m-chloro-phenylhydrazone (CCCP) and taxol were used as positive controls for mitochondrial function and cytoskeletal stability, respectively; DMSO served as the negative control for this experiment. Cells were fixed by the direct addition of 50 uL formaldehyde in Hank's Balanced Salt Solution (HBSS) to a final concentration of 3.7%. After incubation in the fixation medium for 30 min at room temperature (293-298 K), cells were rinsed twice with HBSS and treated with cell permeabilization buffer (16 uL of 0.5% Triton X-100) for 10 min at room temperature (293-298 K) before labeling. For mitochondrial membrane potential and mitochondrial measurements, pre-fixed cells were incubated with 50 uL of MitoTracker Red CMXRos (Invitrogen) at a concentration of 250 nM for 30 min before fixation. In the remaining cases, post-fixed cells were labeled by incubation with a multiplexed mixture of primary antibodies in HBSS for 60 min at room temperature (293-298 K) to detect immunoreactivity of c-Jun (1:500), phospho-histone H3 (1:100), phospho-histone H2A.x (1:200), p53 (1:400), alpha-tubulin (1:200) and Hoechst 33342 (2 ug/mL). Cells were labeled for multiplexed imaging on two separate plates: a) Hoechst 33342, MitoTracker Red, phospho-histone H3, and alpha-tubulin, and b) Hoechst 33342, phospho-histone H2A.x, and c-Jun. A final rinse with HBSS (50 uL) was performed before analysis. The primary and secondary antibodies for the proteins were phospho-histone H3 (rabbit anti-phospho-histone H3 and FITC-donkey anti-rabbit IgG), phospho-histone H2A.x (mouse anti-phospho-histone H2A.x and FITC-donkey anti-mouse IgG), c-Jun (rabbit anti-phospho-c-Jun and Cy3-donkey anti-rabbit IgG), p53 (sheep anti-p53 and Cy5-donkey anti-sheep IgG), alpha-tubulin (mouse anti-alpha-tubulin and Cy5-donkey anti-mouse IgG). These antibodies are available as the CellCiphr HepG2 assay kit (Millipore).Digital images of each well were captured using a Cellomics ArrayScan VTI (Thermo Scientific Cellomics) (0.8 NA objective, 0.63x optical coupler, and XF-93 filter set) at 20x magnification. The images were acquired using the autofocus feature of the ArrayScan instrument, which entails the following steps. First, the camera focuses on channel 1 (Hoechst 33342), where nuclei are identified. Second, a Z offset of 1 um is used for capturing mitochondria (MitoTracker Red). […]

SMILES	outcome	AC50
CC(O)CN(CCN(CC(C)O)CC(C)O)CC(C)O (stereo not given)	inactive	–
CCCCCCc1ccc(O)cc1O	inactive	–
C=CC(=C)CCC=C(C)C	inactive	–
O=C1CCC(N2C(=O)c3ccccc3C2=O)C(=O)N1 (stereo not given)	inactive	–
O=P(OC(CCl)CCl)(OC(CCl)CCl)OC(CCl)CCl	–	47.5 µM (active)
Cc1[nH]cnc1C[C@H]1CCc2c(C)c3ccccc3n2C1=O	–	89 µM (active)
Cc1ccc(O)cc1	inactive	–
CN(C)c1ccc(Cc2ccc(N(C)C)cc2)cc1	inactive	–
COCCOCCOCCOC	inactive	–
CC(C)c1cccc(C(C)C)c1N1C(=O)c2ccc(O)cc2C1=O	–	6.16 µM (active)
COc1cccc(-c2ccc(/C=C\CN3CCCCCC3)cc2Cl)c1	–	22.5 µM (active)
C1=CCCC=CCCC=CCC1	inactive	–
O=C(O)c1cccc(N(Cc2cccnc2)c2ccc(OC(F)F)c(OC(F)F)c2)c1	–	6.52 µM (active)
CCOC(=O)c1ccc(C2CCC(NC[C@H](O)COc3ccc(O)c(NS(C)(=O)=O)c3)CC2)cc1 (stereo not given in full)	–	14 µM (active)
Cn1cnc([N+](=O)[O-])c1Sc1ncnc2nc[nH]c12	inactive	–
CCCCC(CC)COC(=O)c1ccc(C(=O)OCC(CC)CCCC)cc1 (stereo not given)	–	31.5 µM (active)
Nc1nc2ncc(CNc3ccc(C(=O)N[C@@H](CCC(=O)O)C(=O)O)cc3)nc2c(=O)[nH]1	inactive	–
COc1ccc2sc(C(=O)Nc3nnn[nH]3)c(OC(C)C)c2c1	inactive	–
O=C(NS(=O)(=O)/C=C/c1ccccc1)c1ccc(F)cc1Cl	inactive	–
Oc1ccc2c(c1)-c1ccccc1C2	–	89 µM (active)

SMILES	outcome	AC50
CC[C@H](C)C(=O)O[C@H]1C[C@@H](C)C=C2C=C[C@H](C)[C@H](CC[C@@H]3C[C@@H](O)CC(=O)O3)[C@H]21	–	5.29 µM (active)
Cc1c(-c2cccnc2)c2ccccc2n1CCCCC(=O)O	inactive	–
CCCC(=O)OCC	inactive	–
COC(=O)CC(=O)OC	inactive	–
CC(C)CCO	inactive	–
CC(C)=CCC/C(C)=C\CO	inactive	–
CCC(C)(C)C(=O)O[C@H]1C[C@@H](C)C=C2C=C[C@H](C)[C@H](CC[C@@H]3C[C@@H](O)CC(=O)O3)[C@H]21	–	58.8 µM (active)
CC(=O)OC[C@H]1O[C@@](COC(C)=O)(O[C@H]2O[C@H](COC(C)=O)[C@@H](OC(C)=O)[C@H](OC(C)=O)[C@H]2OC(C)=O)[C@@H](OC(C)=O)[C@@H]1OC(C)=O	inactive	–
COCCOc1cc2cc(C(=O)NC3CCN(C(C)C)CC3)n(CC(=O)Nc3ccc(Cl)cn3)c2cn1	inactive	–
CCNc1ccccc1	inactive	–
CCOC(=O)CC(CC(=O)OCC)(OC(C)=O)C(=O)OCC	inactive	–
C1N2CN3CN1CN(C2)C3	inactive	–
O=C(O)c1cc(N=Nc2ccc(S(=O)(=O)Nc3ccccn3)cc2)ccc1O	inactive	–
CCOCCOCCOCCO	inactive	–
O=c1[nH]c2ccc(S(=O)CCN3CCC(Cc4ccc(F)cc4)CC3)cc2o1 (stereo not given)	–	111 µM (active)
O=C1CCCCCN1	inactive	–
O=C(O)CC(O)C(=O)O (stereo not given)	inactive	–
CC(C)=CCC/C(C)=C/CO	inactive	–
Cn1c(=O)c2c(ncn2C)n(C)c1=O	inactive	–
CN(C)c1ccc(N=NS(=O)(=O)O)cc1	inactive	–

From PubChem BioAssay (EPA / NIEHS)
